From PubChem BioAssay (Tox21)
Several values for one entry are separate records, joined by “and”; a condition that tells them apart may be missing. Identical values can stand only once. Inconclusive results are not listed. A call without a number means that no potency is given here. Some structures have more than one record in an assay (separate samples or runs), and their calls can disagree. Activity calls are given as the source filed them. Unless noted, calls come from the whole dose curve; as a rule, active = well fitted curve in the direction sought with a large enough effect in the repeat runs; inconclusive = weak or mixed curves; inactive = no such curve, though single readings can be large; an effect the other way counts as inactive or inconclusive.

Tests used:
[1] = qHTS assay to identify small molecule agonists of the vitamin D receptor (VDR) signaling pathway - cell viability counter screen (AID 743224); note: nearly all actives have a fitted effect of over 50% in size; note: potency is the fitted concentration of half-maximal effect
Outline: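 In parallel with the bla FRET readout, cytotoxicity toward VDR-bla cells after 16 h compound exposure was assessed by CellTiter-Glo, with luminescence recorded after a 30 min room-temperature incubation.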

[2] = qHTS assay to identify small molecule antagonists of the vitamin D receptor (VDR) signaling pathway - cell viability counter screen (AID 743225); note: nearly all actives have a fitted effect of over 50% in size; note: potency is the fitted concentration of half-maximal effect
Outline: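 Same-well multiplex: following 16 h treatment of HEK 293T cells carrying a UAS-driven beta-lactamase reporter with compound and agonist (3 nM final), and a 2 h FRET substrate step, CellTiter-Glo was added and luminescence read after 30 min.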

[3] = qHTS assay to identify small molecule agonists of the NFkB signaling pathway - cell viability counter screen (AID 1159515; calls by dose curve; note: nearly all actives have a fitted effect of over 55% in size; note: potency is the fitted concentration of half-maximal effect)
Outline: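 Plate 2,000 NFkB-bla ME-180 cells/well; incubate overnight. Add compounds, 5 hr at 37 C. Add FRET substrate, 1.5 hr RT. Add CellTiter-Glo, 30 min RT; read luminescence.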

[4] = qHTS assay to identify small molecule agonists of the endoplasmic reticulum stress response signaling pathway (AID 1159516; active = well fitted activation curve with a large enough effect in the signal ratio in the repeat runs, not every such curve was filed as active; the % refers to the signal ratio)
Outline: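 Beta-lactamase expression from the ER stress response element in HeLa reporter cells is quantified with the LiveBLAzer B/G FRET substrate, read at 405 nm excitation after 2 hr at room temperature, following 5 hr compound treatment at 37 C.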

[5] = qHTS assay to identify small molecule agonists of the endoplasmic reticulum stress response signaling pathway - cell viability counter screen (AID 1159517; calls by dose curve; note: nearly all actives have a fitted effect of over 50% in size; note: potency is the fitted concentration of half-maximal effect)
Outline: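 After overnight attachment, ESRE-bla HeLa cells were treated with Tox21 library compounds for 5 hr. CellTiter-Glo luminescence, read 30 min post-addition at room temperature, reported viability.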

[6] = qHTS assay to identify small molecule antagonists of the retinoid-related orphan receptor gamma (ROR-gamma) signaling pathway - cell viability counter screen (AID 1159520); note: nearly all actives have a fitted effect of over 50% in size; note: potency is the fitted concentration of half-maximal effect
Outline: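 Cytotoxicity was read from cellular ATP (CellTiter-Glo luminescence) after 16 hr at 37 C with 1 uM doxycycline induction. The inducer was added 2 hr after compound transfer to Tet-on ROR gamma CHO cells.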

[7] = qHTS assay to identify small molecule agonists of the AP-1 signaling pathway - cell viability counter screen (AID 1159525; calls by dose curve; note: nearly all actives have a fitted effect of over 55% in size; note: potency is the fitted concentration of half-maximal effect)
Outline: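 Intracellular ATP by Cell Titer Glo luminescence (30 min, RT) in the same ME-180 AP-1-bla wells after the 5 h compound exposure at 37 °C. Normalised to tetra n-octyl ammonium bromide and DMSO controls.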

[8] = qHTS assay to identify small molecule agonists of the AP-1 signaling pathway (AID 1159526; calls by dose curve)
[9] = biological target: Retinoic acid receptor RXR-alpha (Homo sapiens) (UniProt P19793); experiment: qHTS assay to identify small molecule agonists of the RXR signaling pathway (AID 1159527; calls by dose curve; note: nearly all actives have a fitted effect of over 35% in size; note: potency is the fitted concentration of half-maximal effect)
Sequence of Retinoic acid receptor RXR-alpha (Homo sapiens) (P19793 whole entry, looked up): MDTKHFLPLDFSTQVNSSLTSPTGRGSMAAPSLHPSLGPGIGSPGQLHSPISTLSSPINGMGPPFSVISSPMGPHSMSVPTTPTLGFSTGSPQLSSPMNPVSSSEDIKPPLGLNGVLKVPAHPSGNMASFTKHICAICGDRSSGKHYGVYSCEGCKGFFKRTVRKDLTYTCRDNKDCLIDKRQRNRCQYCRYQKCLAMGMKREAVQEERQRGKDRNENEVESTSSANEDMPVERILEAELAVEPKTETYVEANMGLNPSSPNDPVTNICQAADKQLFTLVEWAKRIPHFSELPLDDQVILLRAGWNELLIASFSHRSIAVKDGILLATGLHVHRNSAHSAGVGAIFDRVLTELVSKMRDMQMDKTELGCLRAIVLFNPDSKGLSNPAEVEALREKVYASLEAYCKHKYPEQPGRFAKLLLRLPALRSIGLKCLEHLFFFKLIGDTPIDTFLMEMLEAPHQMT
Outline: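 Compounds in DMSO were added to RXR-alpha-UAS-bla HEK 293T cells kept in 2% charcoal-stripped serum, and incubated 16 hr at 37 C with 5% CO2. Reporter signal came from a 2 hr B/G FRET substrate step.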

[10] = qHTS assay to identify small molecule agonists of the RXR signaling pathway - cell viability counter screen (AID 1159529); note: nearly all actives have a fitted effect of over 50% in size; note: potency is the fitted concentration of half-maximal effect
Outline: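 Counter screen: CellTiter-Glo luminescence. Cells: RXR-alpha-UAS-bla HEK 293T. Medium: 2% charcoal-stripped FBS. Treatment: 16 h, 37 C. Reagent incubation: 30 min, RT.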

[11] = qHTS assay to identify small molecule antagonists of the retinoid acid receptor (RAR) signaling pathway - cell viability counter screen (AID 1159551); note: nearly all actives have a fitted effect of over 35% in size; note: potency is the fitted concentration of half-maximal effect
Outline: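 Viability of C3RL4 cells is quantified from ATP by luminescence after 6 h treatment at 37 C with compounds and 1 uM retinol.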

[12] = biological target: Nuclear receptor ROR-gamma (Homo sapiens) (UniProt P51449); experiment: qHTS assay to identify small molecule antagonists of the retinoid-related orphan receptor gamma (ROR-gamma) signaling pathway (AID 1159521; note: nearly all actives have a fitted effect of over 50% in size; note: potency is the fitted concentration of half-maximal effect)
Outline: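 Inducible-expression reporter assay: doxycycline (1 uM final) switched on RORγ in CHO cells bearing a ROR response element-luciferase construct, with test compounds present from 2 h beforehand. Decreased luminescence after 16 h defined antagonist activity.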

[13] = qHTS assay to identify small molecule antagonists of the retinoic acid receptor (RAR) signaling pathway (AID 1159552; note: nearly all actives have a fitted effect of over 50% in size; note: potency is the fitted concentration of half-maximal effect)
Outline: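 Antagonism of retinol-induced RARE reporter activity was measured in C3RL4 cells. Exposure to compounds and 1 uM final retinol lasted 6 hr at 37 C, with luminescence as endpoint.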

[14] = qHTS assay to identify small molecule agonists of the retinoic acid receptor (RAR) signaling pathway (AID 1159553); conditions: C3RL4 RARE luciferase reporter, agonist, 6 h; activation: at 73.3 µM (top of the series) unless noted; note: potency is the fitted concentration of half-maximal effect
Outline: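 Compounds dissolved in DMSO were pinned onto C3RL4 cells seeded the previous day, and plates were held 6 hr at 37 C. RARE-driven luciferase output was then read by luminescence.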

Compound	Potency [1]	Potency [2]	Potency [3]	Potency [4]	Potency [5]	Potency [6]	Potency [7]	outcome [8]	Potency [9]	Potency [10]	Potency [11]	Potency [12]	Potency [13]	Potency [14]
ClC(Cl)(Cl)c1ccccc1	inactive	inactive	inactive	inactive	inactive	inactive	inactive	inactive	inactive	inactive	inactive			
CCOC(=O)c1ccccc1N	inactive	inactive	inactive	inactive	inactive	inactive	inactive	inactive		inactive	inactive	inactive	inactive	inactive
COc1ccc(CO)cc1	inactive	inactive	inactive	inactive	inactive	inactive	inactive	inactive	inactive	inactive	inactive	inactive		
CCCCCCCC[N+](C)(CCCCCCCC)CCCCCCCC	6.15 µM (active) and 3.09 µM (active) and 5.49 µM (active)	5.48 µM (active) and 6.93 µM (active) and 6.16 µM (active)	17.3 µM (active) and 24.5 µM (active)	inactive	inactive and 13.8 µM (active) and 21.9 µM (active)	24.3 µM (active) and 21.7 µM (active) and 10.9 µM (active)	17.3 µM (active) and 13.8 µM (active) and 19.5 µM (active)			346 nM (active) and 15.5 µM (active) and 6.16 µM (active)	27.3 µM (active) and 61.2 µM (active)	4.32 µM (active) and 2.17 µM (active) and 6.11 µM (active)	4.85 µM (active) and 9.7 µM (active) and 13.7 µM (active)	
CC(C)=CC1C(C(=O)OCN2C(=O)C3=C(CCCC3)C2=O)C1(C)C (configuration not stated)	inactive	inactive	inactive	inactive	inactive	inactive	inactive				inactive			
CCOP(=S)(OCC)SCn1c(=O)oc2cc(Cl)ccc21	inactive	inactive	inactive	inactive		inactive	inactive			inactive	inactive	32.9 µM (active)	inactive	inactive
O=NN(c1ccccc1)c1ccccc1	inactive	inactive	inactive	inactive		inactive	inactive	inactive	inactive	inactive	inactive	inactive	inactive	inactive
ClC(Cl)(Cl)Br	inactive	inactive	inactive	inactive		inactive	inactive	inactive	inactive	inactive	inactive	inactive	inactive	inactive
N#Cc1c(Cl)c(Cl)c(Cl)c(C#N)c1Cl	1.91 µM (active) and 1.95 µM (active)	6.79 µM (active) and 8.71 µM (active)	inactive		5.39 µM (active) and 5.49 µM (active)	1.51 µM (active) and 864 nM (active)	7.76 µM (active)			6.05 µM (active) and 4.9 µM (active)	37.8 µM (active) and 38.6 µM (active)	1.9 µM (active) and 1.22 µM (active)	3 µM (active) and 3.06 µM (active)	847 nM (active) and 486 nM (active)
OC(c1ccc(Cl)cc1)(c1cncnc1)c1ccccc1Cl (configuration not stated)	inactive	inactive	inactive	inactive		15.6 µM (active) and inactive	inactive	inactive		inactive	inactive		27.8 µM (active) and inactive	inactive
c1ccc(C2CO2)cc1 (configuration not stated)	inactive	inactive	inactive	inactive		inactive	inactive	inactive	inactive and 17.4 µM (active)	inactive	inactive	inactive		
CC(C)Nc1ccc(Nc2ccccc2)cc1	43.5 µM (active) and 43.6 µM (active)	43.6 µM (active)	inactive	inactive	inactive		43.5 µM (active) and 54.9 µM (active)			19.4 µM (active) and 21.9 µM (active)		38.4 µM (active) and 54.5 µM (active)		
COP(=O)(NC(C)=O)SC (configuration not stated)	inactive	inactive	inactive	inactive		inactive	inactive	inactive	inactive	inactive	inactive	inactive		
CC(C)(c1ccccc1)c1ccc(O)c(C(C)(C)c2ccccc2)c1	19.3 µM (active) and 15.5 µM (active)	30.6 µM (active) and 17.4 µM (active)	21.7 µM (active) and 21.9 µM (active)			48.1 µM (active) and 30.6 µM (active)	12.2 µM (active) and 21.9 µM (active)			13.7 µM (active) and 15.5 µM (active)	54 µM (active) and 61.1 µM (active)	19.2 µM (active) and 27.3 µM (active)	27.1 µM (active) and 27.3 µM (active)	
Clc1cccc(Cl)c1	inactive	inactive	inactive	inactive		inactive	inactive	inactive		inactive	inactive		inactive	inactive
C=CC(=O)OCC(CC)(COC(=O)C=C)COC(=O)C=C	20 µM (active) and 11 µM (active)	20 µM (active) and 17.4 µM (active)	inactive	inactive	inactive and 24.5 µM (active)		inactive			15.9 µM (active) and 21.9 µM (active)	inactive	3.15 µM (active) and 6.86 µM (active)	8.87 µM (active) and 15.4 µM (active)	2.23 µM (active)
C[N+](C)(C)CC(=O)[O-]	inactive	inactive	inactive	inactive		inactive	inactive	inactive	inactive	inactive	inactive	inactive		
CCNCC	inactive	inactive	inactive	inactive		inactive	inactive	inactive	inactive	inactive	inactive			
CNC(=O)CSP(=S)(OC)OC	inactive	inactive	inactive	inactive		inactive	inactive	inactive	inactive	inactive	inactive	inactive		
